Compound activity: PubChem BioAssay, National Center for Advancing Translational Sciences (NCATS)
Shiga toxin inh: Shiga toxin inhibition. inhibition, % at 38.7 µM. 290,000 compounds, 9.2% hits. Vero cells, Shiga toxin protein synthesis inhibition reporter; in the data active = inhibition mostly above about 28%, no sharp cut-off; inactive = mostly below about 43%; note: 0% is about no effect
Tb PYK inh: inhibitors of Trypanosoma brucei pyruvate kinase. Potency, µM (highest dose often 76.8 µM), for inactives: at the top dose activity, negative = inhibition, most hits filed as inhibitors. TbPYK enzyme, Kinase-Glo Plus ATP luminescence, 45 min. Q57TT1. 410,000 compounds, 0.12% hits; active = well fitted curve in the direction sought with a large enough effect; an effect the other way counts as inactive or inconclusive; note: potency is the fitted concentration of half-maximal effect; % is set by controls: 0 for no effect and ±100 for the full control effect; nearly all actives have a fitted effect of over 50% in size
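Glycolytic pyruvate kinase of T. brucei was incubated with substrate, test compound and 130 uM ADP for 45 minutes at room temperature. Luminescent Kinase-Glo Plus signal was measured after 10 minutes.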
Cycloheximide cs: affects cycloheximide protein synthesis inhibition readout, counter-screen | cell reporter, cycloheximide protein synthesis inhibition counterscreen | max response, % | 300,000 compounds, 12% hits | AID 2314; in the data active = max response mostly above about 13%, no sharp cut-off; inactive = mostly below about 14%; note: read at 38.3 µM for the half of the compounds with a filed dose; 0% is about no effect
LmPK inh: inhibitors of Leishmania mexicana pyruvate kinase; 290,000 compounds, 0.37% hits; purified LmPK, Kinase-Glo ATP luminescence, 1 h; AID 1721; Potency, µM (titrated, usually from 57.5 µM), for the others: at the highest dose activity change, negative = inhibition, usual class: inhibitors; Q27686; active = well fitted curve in the direction sought with a large enough effect; an effect the other way counts as inactive or inconclusive; note: potency is the fitted concentration of half-maximal effect; % is set by controls: 0 for no effect and ±100 for the full control effect
Target sequence (Q27686 whole entry, looked up): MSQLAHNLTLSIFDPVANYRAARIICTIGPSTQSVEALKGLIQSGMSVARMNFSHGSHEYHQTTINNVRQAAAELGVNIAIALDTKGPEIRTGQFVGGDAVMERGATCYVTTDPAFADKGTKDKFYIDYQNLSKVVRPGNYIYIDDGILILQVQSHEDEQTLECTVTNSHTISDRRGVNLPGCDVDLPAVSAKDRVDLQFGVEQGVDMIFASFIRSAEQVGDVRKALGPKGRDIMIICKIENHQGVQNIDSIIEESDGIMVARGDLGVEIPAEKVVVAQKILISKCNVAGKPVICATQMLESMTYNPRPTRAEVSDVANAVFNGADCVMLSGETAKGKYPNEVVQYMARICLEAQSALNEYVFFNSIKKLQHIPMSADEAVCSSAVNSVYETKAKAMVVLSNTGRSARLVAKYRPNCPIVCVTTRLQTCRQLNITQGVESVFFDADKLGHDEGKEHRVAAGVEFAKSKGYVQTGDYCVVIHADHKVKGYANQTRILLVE
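Purified LmPK (0.1 nM) converted ADP (0.1 mM) to ATP with PEP (0.5 mM) in imidazole buffer pH 7.2 with KCl and MgCl2, 1 h at room temperature. ATP was read by Kinase-Glo luminescence; data normalized to uninhibited and no-enzyme controls.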
NS1 inh: influenza NS1 inhibition; 270,000 compounds, 0.4% hits; Potency, µM (highest dose often 46.1 µM), for the others: at the top dose activity, positive = more growth; AID 2326; note: potency is the fitted concentration of half-maximal effect; actives are rising curves; nearly all actives have a fitted effect of over 50% in size
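Read-out: OD600 growth recovery of NS1-expressing budding yeast. Cells grown overnight at 30C in -URA glucose medium, washed, resuspended and diluted 1:100 in 2% galactose assay medium, pH 6.0. Same strain lacking NS1 served as positive control.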
SARS PLpro yeast: blocks SARS-CoV papain-like protease in a yeast assay; S. cerevisiae expressing SARS-CoV PLpro, growth rescue; Potency, µM (highest dose often 32.9 µM), without a hit: at the top dose activity, positive = growth rescue, actives largely listed as activators; 330,000 compounds, 0.19% hits; AID 485353; note: potency is the fitted concentration of half-maximal effect; 0% is about no effect; nearly all actives have a fitted effect of over 55% in size
Numbers without * were called inactive; ? = inconclusive; / = no result shown. Shown is part of a subset that was picked to be rich in hits. Unless noted, calls come from the whole dose curve.

SMILES	Shiga toxin inh	Tb PYK inh	Cycloheximide cs	LmPK inh	NS1 inh	SARS PLpro yeast
C(=N\n1cnnc1)/c1cn(-c2cccs2)nc1-c1ccccc1	66*	2%	37*	3%	-14%	-1%
O=C(Nc1cccnc1Cl)c1noc2c1CCc1ccccc1-2	92*	3%	34*	-4%	/	0%
Cc1ccc(NCc2ccncc2)c(Br)c1	33*	46%	12	-1%	2%	-1%
Cc1cc(C(=O)OCC(=O)N2CCN(C(=O)c3ccco3)CC2)c(C)n1-c1ccc(F)cc1	3	-16%	1	-4%	-10%	4%
Cc1ccc2c(c1)C(=O)CC(c1ccc3c(c1)OCCO3)O2 (centres undefined)	64*	-6%	41*	-7%	-4%	-4%
CC(=O)Nc1ccc(C(=O)NCC2CCCCC2)cc1	16	-3%	20*	8%	1%	2%
COc1cc(C(C)=O)ccc1Oc1ncnc2c1cnn2-c1ccc(C)c(C)c1	63*	-7%	32*	5%	-5%	-15%
CCc1nnc(NC(=O)CSc2nccn2Cc2ccc(F)cc2)s1	/	4%	/	/	/	/
Cc1ccc(NC(=O)c2oc3c(c2C)C(=O)CC(C)(C)C3)cc1	-18	0%	-2	-14%	?	-1%
COC(=O)c1c(C)[nH]c(C(=O)CSc2ccc(Cl)cc2)c1C	42	-11%	30*	0%	-4%	-3%
CC(C)c1ccc2c(c1)CC[C@H]1[C@@](C)(CN)CCC[C@@]21C	/	/	/	/	-4%	/
Cc1ccc(C(=O)Cn2nnc(-c3ccccc3)n2)cc1	82*	7%	21	3%	-2%	0%
Nc1nc(Nc2ccccc2Br)nc(C(F)(F)F)n1	24	1%	12	0%	-33%	-11%
N/C(=N\OC(=O)c1ccc(Cl)cc1[N+](=O)[O-])c1ccccn1	118*	-11%	48*	-10%	-119%	-25%
Cc1ccc(-c2ocnc2C(=O)Nc2ccccc2NC(=O)c2ccccn2)cc1	-12	-1%	9	-1%	3%	-13%
COc1ccc(NC(=O)C/C(C)=N/NC(=O)CCc2ccccc2)c(OC)c1	-5	-4%	2	-2%	5%	-2%
O=C(COc1cccc(NC(=O)c2ccco2)c1)c1ccccc1	62*	0%	37*	-6%	-76%	-17%
N#Cc1ccccc1CSc1nnc2ccc3ccccc3n12	/	0%	/	/	/	/
Cc1ccc(OCCNC(=O)c2ccccc2N)cc1	27*	1%	13*	2%	-4%	4%
CC(=O)CSc1cc(C)nc2c(-c3ccccc3)c(C)nn12	-2	-1%	-1	-3%	-1%	0%
Cc1cn2c(=O)cc(COC(=O)c3cccc(NC(=O)c4ccccc4C)c3)nc2s1	/	2%	/	/	/	/
O=C(NCCc1ccccc1)c1cc2ccccc2oc1=O	-8	1%	-4	-3%	16%	1%
CCC(C)(C)NC(=O)C(c1ccc(C)o1)N(Cc1ccc2c(c1)OCO2)C(=O)c1snc(C(N)=O)c1N (centres undefined)	-12	1%	-5	3%	9%	-3%
Cn1nc(C(=O)Nc2cccc(Cl)c2)cc1C(=O)Nc1cccc(Cl)c1	12	5%	-3	-2%	14%	2%
COc1cccc(NC(=O)c2ccco2)c1	86*	-6%	36*	?	-35%	-13%
SMILES	Shiga toxin inh	Tb PYK inh	Cycloheximide cs	LmPK inh	NS1 inh	SARS PLpro yeast
CCCCc1noc2c1/C(=N\O)CC(c1ccccc1)C2 (centres undefined)	18	-2%	22*	-2%	3%	3%
Cc1ccc(-c2csc(NCCn3c(C(F)(F)F)nc4ccccc43)n2)cc1	13	1%	-2	-5%	8%	-1%
NC(=O)c1ccc(N=Nc2c(O)c3ccccc3[nH]c2=O)cc1	4	/	1	2%	-3%	22%
Fc1ccc(/C=N/Nc2nc3ccccc3[nH]2)cc1F	118*	-3%	36*	2%	/	-7%
Cc1nn2c(C)c(C(=O)N3CCN(c4ccccc4)CC3)cnc2c1-c1ccccc1	/	-8%	/	/	/	/
Nn1cnnc1SCC(=O)Nc1ccc(C2CCCCC2)cc1	81*	3%	50*	0%	-15%	4%
Cc1ccc(OCC(=O)N2CCN(c3ccc([N+](=O)[O-])c(N4CCOCC4)c3)CC2)cc1	-19	2%	-3	5%	-12%	-3%
CCOC(=O)C(=O)Nc1c(C(=O)Nc2cccc(F)c2)oc2ccccc12	/	6%	/	/	/	/
COc1ccc(CCc2cc(OC)cc(=O)o2)cc1	32	-1%	19*	3%	-3%	0%
O=c1cc(-c2ccccc2)[nH]n1-c1nc2ccccc2s1	22	-4%	13	4%	-58%	-3%
N/C(=N\O)c1ccc(N2CCN(c3ncccc3C(F)(F)F)CC2)nc1	73*	4%	39*	0%	-3%	0%
C/C(=N\NC1=NCCN1)c1ccc(N)c([N+](=O)[O-])c1	6	-5%	12*	-3%	1%	3%
Cc1ccccc1NC(=O)c1ccc2c(c1)CCN2S(C)(=O)=O	13	-2%	2	4%	6%	7%
O=C(CSc1nnc(-c2ccncc2)n1-c1ccccc1)NC1CC1	-12	8%	0	-6%	9%	-1%
Cc1cccc(N=Cc2ccccc2O)c1C	/	1%	/	/	/	/
Cc1ccc(CN(C(=O)c2ccc(OCC(C)C)cc2)c2ccccn2)o1	/	1%	/	/	/	/
C#CCn1c(=NC(=O)c2ccccc2[N+](=O)[O-])sc2cc(S(C)(=O)=O)ccc21	-1	0%	9	3%	4%	6%
O=C(COc1ccccc1)Nc1cccc2nsnc12	35	-4%	66*	0%	-10%	1%
COc1ccc(NC(=O)C(NC(=O)c2ccc(C)cc2)c2ccccc2)cc1 (centres undefined)	49*	2%	25*	0%	-2%	/
CNC(=O)Oc1ccc(-c2cn3cc(Cl)ccc3n2)cc1	55	-11%	21*	-10%	4%	8%
CCOc1ccc(-n2c(SCC(=O)Nc3ccc4c(c3)OCO4)nc3ccccc3c2=O)cc1	-11	-6%	-1	6%	24%	6%
CC(C)(C)n1ncc2c(=O)n(CC(=O)c3ccc(Cl)cc3)cnc21	84*	-8%	78*	-1%	-11%	-3%
Nc1[nH]n(-c2ccccc2)c(=O)c1N=Nc1ccc2ncsc2c1	38*	-11%	41*	-5%	-6%	-2%
